# Hits are enriched below; roughly 2.2% of the tested compounds scored in any of these assays.
# PAX8 reporter: inhibitors of PAX8-driven TPO luciferase reporter, primary screen, RMG-I cells, single concentration. SteadyGlo, 24 h. inhibition, % at 12.6 µM. 360,000 compounds, 1.2% hits;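 active = mean replicate inhibition at least 60% with every replicate also reaching 60%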;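 note: luciferase light reporting Pax8 driven TPO promoter activity; plate controls were median of neutral control wells for no effect and mitoxantrone controls for full effect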
# LMP1 NFkB inh: EBV LMP1-driven NF-kappaB luciferase reporter inhibitors, primary screen, cell-based, luminescence, single point. 350,000 compounds, 0.69% hits. inhibition, % at 12.5 µM. AID 504558, 2011. LMP1-induced NF-kappaB luciferase reporter cells; in the data active = inhibition above about 41%;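 note: 0% = neutral control wells and 100% = reference inhibitor control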
# MITF TRPM1 inh: inhibitors of MITF-dependent TRPM1 promoter reporter, primary screen, cell-based, SK-MEL-5, single point, luciferase | SK-MEL-5 TRPM1 promoter luciferase, 24 h | inhibition, % at 12.5 µM | 330,000 compounds, 0.83% hits | AID 488899, 2010;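 active = mean inhibition across replicates of 60% or more, whatever share of single replicates reaches that level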
# Shn3 inh set2: reduction of Shn3 3'UTR firefly luciferase signal, primary screen, Schnurri-3 inhibitor project, cell-based, Clone20 osteoblasts, set 2; inhibition, % at 12.5 µM; AID 588674, 2011; Clone20 osteoblast Shn3 3'UTR firefly luciferase, 24 h; 360,000 compounds, 0.52% hits;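 active = mean inhibition of at least 75% with every replicate also reaching 75%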;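 note: 0% = median of neutral control wells and 100% = pilot-screen positive control compound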
# EWS-Fli inh: EWS/Fli-driven NR0B1 reporter inhibitors, primary screen, A673 cells, NR0B1 luciferase, luminescence, MLPCN library; viability-normalised; 350,000 compounds, 0.67% hits; inhibition, % at 12.6 µM;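 active = mean inhibition of at least 50% after viability correction, with every replicate also passing that limit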;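 note: firefly luciferase signal divided by Alamar Blue viability fluorescence both relative to DMSO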
# LGR2 antag: inhibitors of bursicon-induced LGR2 CRE-luciferase signal, primary screen, cell-based, HEK293, CRE-luciferase reporter, bursicon stimulation; 380,000 compounds, 0.35% hits; inhibition, % at 9.99 µM; bursicon-stimulated, 4 h; Drosophila bursicon receptor LGR2 (rickets); AID 720647, 2013;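 active = drop in luminescence signal, shown as inhibition above about 50% in the replicate tests, limit read from the data, passing the limit was not always enough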;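 note: agonist challenge used bursicon conditioned medium at about half maximal strength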
# Numbers without * were called inactive; u = inconclusive; x = no result given.
SMILES,PAX8 reporter,LMP1 NFkB inh,MITF TRPM1 inh,Shn3 inh set2,EWS-Fli inh,LGR2 antag
COCCNC(=O)c1cc2c(c(-c3cccc(-c4cccc(F)c4)c3)n1)[C@H](CCO)N(S(=O)C(C)(C)C)C2 (some centres not stated),62*,x,x,x,5,8
C[C@@H]1CN([C@@H](C)CO)C(=O)c2ccccc2-c2ccccc2CO[C@H]1CN(C)C(=O)Nc1ccc(F)cc1,-27,x,x,x,-3,3
COC(=O)C1=C(C)N(Cc2ccccc2)C(=NCC(C)C)N[C@H]1c1cccc(F)c1,-17,5,-4,-10,24,14
Nc1nc(CN2CCN(Cc3ccccc3)CC2)nc(Nc2ccccc2)n1,x,-6,12,11,11,-7
O=C(CN(c1ccc(Cl)cc1)S(=O)(=O)c1ccc(Cl)c([N+](=O)[O-])c1)NCCc1ccccc1,79*,9,51,36,22,5
O=C(NN=Cc1cc(Cl)ccc1[N+](=O)[O-])c1cccc2ccccc12,-8,8,2,-5,1,6
Cc1[nH]nc2c1-c1nc3ccccc3nc1C(C)(C)C2,x,-32,41,89*,x,x
CCCCCCCN(C(=O)CCl)c1cccc(C)c1,103*,1,40,-30,x,1
CCOC(=O)C1CCN(S(=O)(=O)c2c(Cl)ccc3nonc23)CC1,29,23,93*,96*,x,4
O=C(Cc1ccccn1)N[C@H]1CC[C@@H](CCNC(=O)c2cc(Cl)cc(Cl)c2)O[C@H]1CO,7,x,x,x,1,7
COC(=O)C(CC#Cc1ccc2c(c1)[C@]1(C(=O)N2)[C@H](c2ccc(OCCO)cc2)N2[C@H](c3ccccc3)[C@H](c3ccccc3)OC(=O)[C@H]2[C@@H]1C(=O)NC[C@H](O)c1ccccc1)C(=O)OC,1,x,x,x,44,x
COCC(=O)Nc1ccc2c(c1)C(=O)N(C)C[C@@H](OC)[C@H](C)CN(CCC(F)(F)F)[C@H](C)CO2,-9,x,x,x,-9,9
CC(C)CC(=O)Nc1ncc([N+](=O)[O-])s1,8,-21,-5,1,-10,x
C/C=C/c1ccc([C@@H]2[C@H](CO)N(CC3CC3)C23CN(C(=O)COC)C3)cc1,-13,x,x,x,-1,3
C[C@@H]1CN([C@H](C)CO)C(=O)c2cccc(NC(=O)NC3CCCCC3)c2O[C@H]1CN(C)S(=O)(=O)c1ccc(F)cc1,0,x,x,x,-1,12
CCOc1ccccc1/C=C/c1onc(C)c1S(=O)(=O)N1CCC(C(=O)N(CC)CC)CC1,-6,60*,3,-3,13,11
Cc1ccc(CNC(=O)C2CCCN(S(=O)(=O)c3c(C)noc3C)C2)cc1 (configuration not stated),x,-6,2,8,x,x
C[C@@H]1CN([C@@H](C)CO)C(=O)c2cc(NC(=O)c3ccccc3)ccc2O[C@@H](C)CCCCO[C@@H]1CN(C)C(=O)NC1CCCCC1,2,x,x,x,-8,8
O=C(c1ccc(COc2ccccc2Cl)o1)N1CCCC1,x,47*,27,-20,x,x
Cc1ccc2c(c1)c(C1=c3ccccc3=NC1=O)c(O)n2C,7,9,14,96*,64*,12
Cc1cccc(NC(=O)NC(C)CCc2ccccc2)c1 (configuration not stated),-36,-16,-2,14,-22,-24
COc1cccc(CN2[C@@H](CO)[C@@H](c3ccccc3)C23CN(C(=O)C2CCCC2)C3)c1,x,x,x,x,4,22
C[C@@H]1CCCCO[C@@H](CN(C)Cc2ccccc2)[C@H](C)CN([C@H](C)CO)C(=O)c2cc(NC(=O)Nc3ccc(C(F)(F)F)cc3)ccc2O1,112*,x,x,x,16,15
CCCC#Cc1ccc2c(c1)O[C@H](CN(C)C(=O)CN(C)C)[C@@H](C)CN([C@H](C)CO)S2(=O)=O,-8,x,x,x,-9,22
Cc1ccc(S(=O)(=O)Nc2ccc3c(c2)C(=O)N([C@H](C)CO)C[C@@H](C)[C@@H](CN(C)S(=O)(=O)c2ccc(F)cc2)O3)cc1,x,x,x,x,-5,15
SMILES,PAX8 reporter,LMP1 NFkB inh,MITF TRPM1 inh,Shn3 inh set2,EWS-Fli inh,LGR2 antag
CC(C)CCN(C(=O)Cc1ccc(Cl)c(Cl)c1)c1c(N)n(Cc2ccccc2)c(=O)[nH]c1=O,-14,3,81*,23,13,28
COc1ccc(NC(=O)Nc2ccc3c(c2)CC(=O)N([C@@H](C)CO)C[C@@H](C)[C@H](CN(C)Cc2ccc(Cl)c(Cl)c2)O3)cc1,72*,x,x,x,11,11
COc1cccc(/C=N/NC(=O)c2ccc(N3CCCC3=O)cc2)c1,96*,10,5,5,18,5
O=C(NC1CCC1)[C@H]1[C@H](CO)[C@H]2Cn3c(ccc(-c4ccccc4F)c3=O)[C@@H]1N2C(=O)CC1CC1,x,x,x,x,6,3
Cc1noc(C)c1NC(=O)N(C)C[C@H]1Oc2c(NC(=O)Nc3ccccc3)cccc2C(=O)N([C@@H](C)CO)C[C@H]1C,x,x,x,x,0,2
C[C@H](CO)N1C[C@H](C)[C@@H](CN(C)Cc2ccc(C(F)(F)F)cc2)OCCCC[C@H](C)Oc2ccc(NS(=O)(=O)c3ccc(Cl)cc3)cc2C1=O,99*,x,x,x,19,29
COc1ccc(NC(=O)Nc2ccc3c(c2)C(=O)N([C@@H](C)CO)C[C@@H](C)[C@@H](CN(C)C(=O)Nc2ccc(C(F)(F)F)cc2)OCCCC[C@@H](C)O3)cc1,5,x,x,x,-13,7
COc1ccc(Cn2c(C3CC3)nc3ccc(NC(C)=O)cc3c2=O)cc1,x,-39,-56,-72,x,x
Cc1cc(Cl)c(S(=O)(=O)N2CCCCCC2)cc1OCC(=O)NC1CCCCC1,12,8,17,16,x,x
CC1=NOC(=O)/C1=C/c1ccc(-c2ccc(Cl)cc2)o1,x,-9,99*,u,x,x
O=C1C(Cl)=C(NCCN2CCOCC2)C(=O)c2ccccc21,10,8,69*,11,-8,0
O=C(C[C@@H]1C[C@@H]2c3cc(NC(=O)c4ccc5c(c4)OCO5)ccc3O[C@@H]2[C@@H](CO)O1)NCc1ccc(Oc2ccccc2)cc1,11,x,x,x,u,68*
C[C@H]1CN([C@@H](C)CO)C(=O)c2cc(C#Cc3ccccc3F)cnc2O[C@@H]1CN(C)C(=O)C1CCCCC1,6,x,x,x,18,5
COc1ccccc1-c1ccc2c(c1)[C@H]1[C@H](CCN1S(=O)(=O)c1ccccc1F)[C@H](CO)N2,81*,x,x,x,6,-7
COC(=O)[C@]12C[C@H](CC(=O)N3CCN(C(=O)c4ccco4)CC3)C(=O)N(Cc3ccccc3)C1=C[C@H](C(C)(C)C)O[C@@H]2C,74*,x,x,x,6,x
Cc1nnsc1C(=O)N/N=C/c1ccc2ccccc2c1O,u,48*,69*,81,x,-3
Cn1c(NCc2ccccc2)nc2c1c(=O)n(Cc1ccccc1)c(=O)n2C,x,0,6,17,x,29
COc1ccccc1-c1ccccc1[C@H]1[C@@H](CO)N(C(=O)C2CC2)[C@H]1C#N,0,x,x,x,-6,-16
COC(=O)CCC(=O)Nc1ccc(NC(=O)CCC(=O)OC)cc1,x,6,-4,3,x,9
CCCCCCCCCCOC(=O)Cn1c(COc2ccc(Cl)cc2)[n+](C)c2ccccc21,3,7,28,96*,35,8
COc1ccc(N2C(=O)CC(Sc3nnc(-c4ccccc4)o3)C2=O)cc1 (configuration not stated),107*,u,16,61,x,x
